The source made the active and inactive calls. Unless noted, the rule behind the calls is not given here.

For experiment [1], the system named is XIP peptide (Xip251-270) binding. As to the kind of experiment: small-molecule binders of XIP peptide, primary screen, biochemical, small-molecule microarray, fluorescence 635/667 nm, 0.1 µg/mL protein (AID 1182). The conditions noted are these: fluorescent protein binding, 635 nm, higher = more signal, called active from +8 up or from −8 down.
Another experiment relates to XIP peptide (Xip251-270). The experiment in a line: small-molecule binders of XIP peptide, primary screen, biochemical, small-molecule microarray, fluorescence 635/667 nm, 0.5 µg/mL protein (AID 1183). The settings on record: small-molecule microarray binding, fluorescence 635 nm; higher = more signal.
Experiment [2] can be described thus: Plasmodium falciparum growth inhibition, primary screen, strain 3D7, DAPI fluorescence, 100 nL (AID 1184).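 Note: parasites grown inside human red blood cells in medium with human serum.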 The conditions noted are these: P. falciparum 3D7 growth, 3 d, higher = more signal.
For experiment [3], the target named is Homeobox protein Hox-A13 (Mus musculus) (UniProt Q62424). As to the kind of experiment: inhibitors of HoxA13-DNA binding, primary screen, biochemical, fluorescence polarization, labeled oligonucleotide (AID 1185). The settings on record: 15 min, higher = more signal, called active from +8 up or from −8 down.
Homeobox protein Hox-A13 (Mus musculus), sequence (Q62424 whole entry, looked up): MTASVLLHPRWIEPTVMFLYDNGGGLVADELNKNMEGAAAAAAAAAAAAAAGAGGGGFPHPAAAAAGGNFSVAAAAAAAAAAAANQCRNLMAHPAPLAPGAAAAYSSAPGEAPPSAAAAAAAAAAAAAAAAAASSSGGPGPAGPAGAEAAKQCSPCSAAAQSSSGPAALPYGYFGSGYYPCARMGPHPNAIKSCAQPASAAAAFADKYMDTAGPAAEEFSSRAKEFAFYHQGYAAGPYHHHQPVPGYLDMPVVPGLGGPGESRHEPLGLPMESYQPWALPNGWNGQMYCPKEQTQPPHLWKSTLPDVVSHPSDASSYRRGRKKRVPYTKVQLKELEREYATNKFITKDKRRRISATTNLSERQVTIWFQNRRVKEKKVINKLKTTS
Experiment [4] can be described thus: inhibitors of hydroxyurea-induced Chk1 phosphorylation, primary screen, imaging, HeLa, phospho-Chk1 antibody, percent positive cells (AID 1186). The settings on record: hydroxyurea-induced phospho-Chk1 immunofluorescence imaging, higher = more signal.
Experiment [5] in a line: inhibitors of hydroxyurea-induced Chk1 phosphorylation, primary screen, imaging, HeLa, phospho-Chk1 nuclear intensity (AID 1187). The conditions noted are these: hydroxyurea-induced phospho-Chk1 immunofluorescence imaging, higher = more signal.

As for `COCCOC(=O)N1C(=O)[C@@]2(c3cc(C#CCNC(N)=O)ccc31)[C@H](C(=O)N1CCN(c3ncccn3)CC1)[C@H]1C(=O)O[C@H](c3ccccc3)[C@H](c3ccccc3)N1[C@@H]2c1ccc(OCCO)cc1`, the results for the composite z-score (in experiment [1]; in the experiment with XIP peptide (Xip251-270)) were 0.0897 (inactive) and 0.697, respectively. In addition, the z-score was -0.939 in experiment [2], 0.245 (inactive) in experiment [3], 0.138 (inactive) in experiment [4] and 0.0943 (inactive) in experiment [5].
Consider `Cc1ccc(N2C(=O)c3ccccc3[C@@H](C(=O)NC3CC3)[C@@H]2c2ccc(CO)cc2)nc1`, for which the composite z-score in experiment [1] was -1.49 (inactive); in the experiment on XIP peptide (Xip251-270), -0.0549. In addition, the z-score in experiment [2] was -0.651; in experiment [3], -1.95 (inactive); in experiment [4], -0.0109 (inactive); in experiment [5], -0.28 (inactive).
Take `CN(C)C(=O)[C@@]1(CCS(=O)(=O)c2ccccc2)COC(c2ccc(OCCCO)cc2)=N1`: the composite z-score in experiment [1] was 0.551 (inactive); in the experiment on XIP peptide (Xip251-270), 0.299. In addition, the z-score in experiment [2] was -0.697; in experiment [3], -5.72 (inactive); in experiment [4], -0.0692 (inactive); in experiment [5] it was -0.023 (inactive).
`COC(=O)C[C@H]1O[C@]2(C(=O)N(C)c3ccccc32)[C@@H](C)[C@@H]1[Si](C)(C)F`: the composite z-score in experiment [1] was -0.0066 (inactive); in the experiment with XIP peptide (Xip251-270) it was 0.181. Further, the z-score was 0.522 in experiment [2], -1.19 (inactive) in experiment [3], 0.23 (inactive) in experiment [4] and 0.843 (inactive) in experiment [5].
Consider `COc1cc(Br)cc(C(O)C2C=CC3C(=O)N(C)C(=O)C3N2N2CCCCC2)c1OC` (stereo unspecified), for which the composite z-score was -0.0992 (inactive) in experiment [1] and 0.823 with XIP peptide (Xip251-270). Moreover, the z-score is -0.11 in experiment [2], -2.65 (inactive) in experiment [3], 0.293 (inactive) in experiment [4] and 0.0293 (inactive) in experiment [5].
For the molecule `COC(=O)[C@@]1(Cc2ccccc2)[C@H]2c3cc(C(=O)N(C)C)n(Cc4ccsc4Br)c3C[C@H]2CN1C(=O)c1ccccc1`, the composite z-score was 0.274 (inactive) in experiment [1] and 0.116 in the experiment with XIP peptide (Xip251-270). Further, the z-score in experiment [2] is -1.51; in experiment [3] it was -4.23 (inactive); in experiment [4], 0.567 (inactive); in experiment [5], 0.0591 (inactive).
As for `C=C[C@H](C)[C@@H](OC(=O)Nc1ccc(OC)cc1)c1ccc(O)c2ccccc12`, the composite z-score is 0.863 (inactive) in experiment [1] and 0.251 with XIP peptide (Xip251-270). Moreover, the z-score in experiment [2] is 0.0221; in experiment [3] it was -4.35 (inactive); in experiment [4], -0.025 (inactive); in experiment [5] it was 0.099 (inactive).
Regarding `O=C(CS)NCCCCCCNC(=O)[C@@H]1C[C@@H]2C(=O)NCC(=O)N2[C@@H]1c1cccc(OCCO)c1`, the composite z-score was 0.67 (inactive) in experiment [1] and 0.579 with XIP peptide (Xip251-270). Moreover, the z-score in experiment [2] was 0.132; in experiment [3] it was -2.98 (inactive); in experiment [4] it was 0.376 (inactive); in experiment [5], 0.376 (inactive).
Take `CCOC(=O)C[C@H]1[C@H](OC(=O)c2ccc(C(=O)c3ccccc3)cc2)[C@@H](NC(=O)c2ccc3ccccc3c2)c2cc(OCCCO)ccc2N1C(=O)Cc1ccc(OC)cc1`: the values for the composite z-score (in experiment [1]; in the experiment with XIP peptide (Xip251-270)) were 0.135 (inactive) and -0.011, respectively. The z-score in experiment [2] is -1.06; in experiment [3], -1.59 (inactive); in experiment [4], -0.0477 (inactive); in experiment [5] it was -0.0525 (inactive).
`C=C(CCCC)C(=O)CC[C@@H](OC(=O)c1ccccc1-c1ccccc1C(=O)O)c1ccc(OCCO)cc1`: the composite z-score in experiment [1] was 0.175 (inactive); in the experiment with XIP peptide (Xip251-270) it was 0.602. Besides, the z-score is -2.46 in experiment [2], -5.5 (inactive) in experiment [3], 0.431 (inactive) in experiment [4] and 0.362 (inactive) in experiment [5].
As for `COc1ccc([C@H]2OC[C@@H]3C[C@@H](Cc4ccccc4)C(=O)N32)cc1`, the composite z-score in experiment [1] was 0.617 (inactive); in the experiment on XIP peptide (Xip251-270) it was 0.0682. Further, the z-score in experiment [2] was 0.583; in experiment [3] it was -1.06 (inactive); in experiment [4], 0.375 (inactive); in experiment [5], 0.0727 (inactive).
Turning to `COC(=O)[C@@]1(Cc2ccccc2)N=C(c2ccc(OCCCO)cc2)O[C@H]1c1ccccc1`, the composite z-score in experiment [1] is 1.16 (inactive); with XIP peptide (Xip251-270), 0.743. The z-score is -1.92 in experiment [2], -4.38 (inactive) in experiment [3], -0.343 (inactive) in experiment [4] and -0.094 (inactive) in experiment [5].
In the case of `C=CC[C@@]1(C(=O)NCCN2CCOCC2)N=C(c2ccc(OCCCO)cc2)O[C@@H]1c1ccccc1N=[N+]=[N-]`, the composite z-score was 2.32 (inactive) in experiment [1] and -0.0559 in the experiment with XIP peptide (Xip251-270). Further, the z-score was -2.21 in experiment [2], -6.17 (inactive) in experiment [3], 0.003 (inactive) in experiment [4] and -0.0928 (inactive) in experiment [5].
With `C=C(COC)C(=O)CC[C@@H](OC(C)=O)c1ccc(CO)o1`, the results for the composite z-score (in experiment [1]; in the experiment with XIP peptide (Xip251-270)) were 0.861 (inactive) and -0.0256, respectively. In addition, the z-score was 0.216 in experiment [2], -3.72 (inactive) in experiment [3], 0.293 (inactive) in experiment [4] and 0.384 (inactive) in experiment [5].
As to `C=CCC(OC(C)=O)[C@@H]1[C@@H](N(Cc2ccc(-c3cccc(C(F)(F)F)c3)o2)C(=O)c2ccc(C)cc2)c2cc(OCCCO)ccc2N1C(=O)Cc1ccc2ccccc2c1` (stereo partly specified), the composite z-score in experiment [1] was 0.332 (inactive); in the experiment on XIP peptide (Xip251-270), -0.0506. The z-score is 0.337 in experiment [2], -0.62 (inactive) in experiment [3], -0.385 (inactive) in experiment [4] and -0.709 (inactive) in experiment [5].
With `C=CCC(OC(C)=O)[C@@H]1[C@@H](N(Cc2cc3ccccc3o2)C(=O)c2cccc3ccccc23)c2cc(OCCCO)ccc2N1C(=O)c1ccc(-c2ccccc2)cc1` (stereo partly specified), the composite z-score is 0.277 (inactive) in experiment [1] and 0.287 in the experiment with XIP peptide (Xip251-270). Further, the z-score in experiment [2] was -3.01; in experiment [3], -0.424 (inactive); in experiment [4] it was 0.0396 (inactive); in experiment [5], 0.577 (inactive).
`CC(C)=CCN[C@H](CO)c1ccccc1`: the composite z-score in experiment [1] is -0.0202 (inactive); in the experiment on XIP peptide (Xip251-270), -0.319. Moreover, the z-score in experiment [2] is -1.72; in experiment [3] it was 0.039 (inactive); in experiment [4], 0.257 (inactive); in experiment [5], -0.0254 (inactive).
With `CCOC(=O)C[C@H]1[C@H](OC(=O)c2ccc(C(=O)c3ccccc3)cc2)[C@@H](NC(=O)CC(C)C)c2cc(OCCCO)ccc2N1C(=O)c1ccc2ccccc2n1`, the composite z-score in experiment [1] is 1.24 (inactive); in the experiment on XIP peptide (Xip251-270), 0.642. Moreover, the z-score in experiment [2] was -0.057; in experiment [3], -2.72 (inactive); in experiment [4], -0.776 (inactive); in experiment [5], -0.687 (inactive).
As for `CC(CO)N1C(=O)[C@@H]2C3C(=O)OCCC/C=C\[C@H]3OC23C=CCN(C(C)(C)C)C(=O)[C@@H]13` (stereo partly specified), the composite z-score in experiment [1] is 0.453 (inactive); with XIP peptide (Xip251-270), -0.0516. Besides, the z-score was 0.67 in experiment [2], -4.72 (inactive) in experiment [3], -0.423 (inactive) in experiment [4] and -1.21 (inactive) in experiment [5].
Turning to `C=CCC(OC(C)=O)[C@@H]1[C@@H](N(Cc2cccc3ccccc23)C(=O)c2ccc(-c3ccccc3)cc2)c2cc(OCCCO)ccc2N1C(=O)c1ccc2ccccc2c1` (stereo partly specified), the composite z-score is -0.176 (inactive) in experiment [1] and 0.0439 with XIP peptide (Xip251-270). Moreover, the z-score in experiment [2] was -1.55; in experiment [3], -1.35 (inactive); in experiment [4], 0.145 (inactive); in experiment [5], -0.0284 (inactive).
Consider `O=C1O[C@@H](c2ccccc2)[C@@H](c2ccccc2)N2[C@@H](c3ccccc3OCCO)[C@]3(C(=O)Nc4ccc(C#CC5=CCCCC5)cc43)[C@@H](C(=O)N3CCCCCCC3)[C@H]12`, for which the values for the composite z-score (in experiment [1]; with XIP peptide (Xip251-270)) were 5.92 (inactive) and 0.797, respectively. The z-score in experiment [2] was -2; in experiment [3], -13.8 (active); in experiment [4], -0.0478 (inactive); in experiment [5], -0.372 (inactive).
Take `Cc1ccccc1C(O)C1C=CC2C(=O)N(c3ccccc3)C(=O)C2N1Nc1ccc(C(C)C)cc1` (stereo unspecified): the composite z-score in experiment [1] is 0.167 (inactive); with XIP peptide (Xip251-270), 0.599. Also, the z-score is -0.739 in experiment [2], -1.77 (inactive) in experiment [3], 0.524 (inactive) in experiment [4] and 0.118 (inactive) in experiment [5].
Consider `O=C1C2C=CC(C(O)Cc3ccccc3)N(n3cnnc3)C2C(=O)N1Cc1ccccc1` (stereo unspecified), for which the composite z-score in experiment [1] was -0.139 (inactive); in the experiment on XIP peptide (Xip251-270), 0.686. Besides, the z-score in experiment [2] was -1.29; in experiment [3], -3.18 (inactive); in experiment [4] it was -0.179 (inactive); in experiment [5], -0.472 (inactive).
As for `COc1cc(COC(C)=O)ccc1OC(C)=O`, the results for the composite z-score (in experiment [1]; with XIP peptide (Xip251-270)) were -0.603 (inactive) and 0.213, respectively. Further, the z-score in experiment [2] was 0.287; in experiment [3], 0.579 (inactive); in experiment [4], -1.08 (inactive); in experiment [5] it was -1.53 (inactive).
For `COC(=O)[C@@]1(CCC(=O)OC(C)(C)C)N=C(c2ccc(OCCCO)cc2)O[C@H]1c1ccccc1N=[N+]=[N-]`, the values for the composite z-score (in experiment [1]; in the experiment on XIP peptide (Xip251-270)) were 1.35 (inactive) and 0.664, respectively. Also, the z-score is -2.33 in experiment [2], -2.14 (inactive) in experiment [3], 0.114 (inactive) in experiment [4] and -0.229 (inactive) in experiment [5].
As for `Cc1nc2cc(Br)ccc2c(=O)o1`, the composite z-score in experiment [1] is 0.312 (inactive); in the experiment with XIP peptide (Xip251-270), 0.139. The z-score is -0.973 in experiment [2], 0.0804 (inactive) in experiment [3], -0.131 (inactive) in experiment [4] and 0.134 (inactive) in experiment [5].

These data come from PubChem BioAssay.
